# ChEMBL document CHEMBL1961873, “Compounds: GSK PKIS; Assays: Nanosyn kinase panel” (2012)
# Experiments:
# [1] = target: Calcium/calmodulin-dependent protein kinase type II subunit alpha (Homo sapiens) (UniProt Q9UQM7); conditions: at 1 µM;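 note: reported value is a mean percent inhibition of CAMK2A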
# [2] = target: Calcium/calmodulin-dependent protein kinase type II subunit delta (Homo sapiens) (UniProt Q13557); conditions: at 0.1 µM
# [3] = target: Calcium/calmodulin-dependent protein kinase type II subunit delta (Homo sapiens) (UniProt Q13557); conditions: at 1 µM
# [4] = target: T1, Calcium/calmodulin-dependent protein kinase type IV (Homo sapiens) (UniProt Q16566); conditions: at 0.1 µM
# T1 sequence (whole entry): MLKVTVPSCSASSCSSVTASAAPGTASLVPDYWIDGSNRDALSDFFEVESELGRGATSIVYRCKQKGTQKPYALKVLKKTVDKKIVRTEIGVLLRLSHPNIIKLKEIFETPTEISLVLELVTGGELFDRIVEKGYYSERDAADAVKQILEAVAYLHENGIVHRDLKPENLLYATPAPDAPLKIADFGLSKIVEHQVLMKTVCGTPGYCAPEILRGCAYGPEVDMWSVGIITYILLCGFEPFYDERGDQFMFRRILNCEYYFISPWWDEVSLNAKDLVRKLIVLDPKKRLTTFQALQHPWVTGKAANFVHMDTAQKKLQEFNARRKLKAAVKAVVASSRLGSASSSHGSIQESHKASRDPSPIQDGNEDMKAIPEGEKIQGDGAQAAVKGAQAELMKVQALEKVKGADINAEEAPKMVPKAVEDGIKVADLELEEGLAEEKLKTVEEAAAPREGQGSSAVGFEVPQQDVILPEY
# [5] = target: T1, Calcium/calmodulin-dependent protein kinase type IV (Homo sapiens); conditions: at 1 µM
# [6] = target: T2, Serine/threonine-protein kinase Chk1 (Homo sapiens) (UniProt O14757); conditions: at 0.1 µM
# T2 sequence (whole entry): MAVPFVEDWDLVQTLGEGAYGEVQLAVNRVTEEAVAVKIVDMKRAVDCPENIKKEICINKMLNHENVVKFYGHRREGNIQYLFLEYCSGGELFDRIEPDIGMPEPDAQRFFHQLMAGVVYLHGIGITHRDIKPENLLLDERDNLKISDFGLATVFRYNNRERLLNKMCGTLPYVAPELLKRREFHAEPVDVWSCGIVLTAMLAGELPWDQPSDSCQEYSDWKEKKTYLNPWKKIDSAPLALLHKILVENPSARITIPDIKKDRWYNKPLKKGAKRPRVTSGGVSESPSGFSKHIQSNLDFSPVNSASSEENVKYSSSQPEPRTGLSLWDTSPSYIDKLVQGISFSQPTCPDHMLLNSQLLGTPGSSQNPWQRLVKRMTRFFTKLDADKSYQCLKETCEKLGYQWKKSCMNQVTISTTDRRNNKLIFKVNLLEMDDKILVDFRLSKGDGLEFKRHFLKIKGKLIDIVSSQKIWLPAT
# [7] = target: T2, Serine/threonine-protein kinase Chk1 (Homo sapiens); conditions: at 1 µM
# [8] = target: Serine/threonine-protein kinase Chk2 (Homo sapiens) (UniProt O96017); conditions: at 0.1 µM
# [9] = target: Serine/threonine-protein kinase Chk2 (Homo sapiens) (UniProt O96017); conditions: at 1 µM
# [10] = target: Death-associated protein kinase 1 (Homo sapiens) (UniProt P53355); conditions: at 0.1 µM
# [11] = target: Death-associated protein kinase 1 (Homo sapiens) (UniProt P53355); conditions: at 1 µM
# [12] = target: T3, Serine/threonine-protein kinase DCLK2 (Homo sapiens) (UniProt Q8N568); conditions: at 0.1 µM
# T3 sequence (whole entry): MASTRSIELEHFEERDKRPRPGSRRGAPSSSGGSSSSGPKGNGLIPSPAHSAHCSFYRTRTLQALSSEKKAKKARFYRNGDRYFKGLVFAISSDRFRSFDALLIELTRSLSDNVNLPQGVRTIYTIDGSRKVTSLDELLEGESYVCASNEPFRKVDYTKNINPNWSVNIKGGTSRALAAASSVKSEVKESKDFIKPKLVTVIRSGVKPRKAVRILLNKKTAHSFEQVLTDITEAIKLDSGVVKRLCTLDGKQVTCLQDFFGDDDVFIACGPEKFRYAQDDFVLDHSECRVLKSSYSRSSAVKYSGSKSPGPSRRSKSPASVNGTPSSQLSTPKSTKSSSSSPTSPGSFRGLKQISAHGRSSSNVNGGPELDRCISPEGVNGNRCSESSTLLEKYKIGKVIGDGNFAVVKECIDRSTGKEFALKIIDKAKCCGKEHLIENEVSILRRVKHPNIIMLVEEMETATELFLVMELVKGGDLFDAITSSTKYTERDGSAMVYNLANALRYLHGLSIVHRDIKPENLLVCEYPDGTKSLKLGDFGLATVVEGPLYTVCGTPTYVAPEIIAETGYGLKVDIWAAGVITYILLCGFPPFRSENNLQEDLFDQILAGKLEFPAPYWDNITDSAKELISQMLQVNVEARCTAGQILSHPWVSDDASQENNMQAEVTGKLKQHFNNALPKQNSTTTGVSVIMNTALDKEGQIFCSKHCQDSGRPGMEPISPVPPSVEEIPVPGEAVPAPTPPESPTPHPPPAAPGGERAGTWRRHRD
# [13] = target: T3, Serine/threonine-protein kinase DCLK2 (Homo sapiens); conditions: at 1 µM
# [14] = target: MAP kinase-activated protein kinase 2 (Homo sapiens) (UniProt P49137); conditions: at 0.1 µM
# [15] = target: MAP kinase-activated protein kinase 2 (Homo sapiens) (UniProt P49137); conditions: at 1 µM
# [16] = target: MAP kinase-activated protein kinase 3 (Homo sapiens) (UniProt Q16644); conditions: at 0.1 µM
# [17] = target: MAP kinase-activated protein kinase 3 (Homo sapiens) (UniProt Q16644); conditions: at 1 µM
# [18] = target: Serine/threonine-protein kinase MARK1 (Homo sapiens) (UniProt Q9P0L2); conditions: at 0.1 µM
# [19] = target: Serine/threonine-protein kinase MARK1 (Homo sapiens) (UniProt Q9P0L2); conditions: at 1 µM
# [20] = target: MAP/microtubule affinity-regulating kinase 3 (Homo sapiens) (UniProt P27448); conditions: at 0.1 µM;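 note: mean percent inhibition of MARK3 kinase activity, measured within the GSK PKIS screening panel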
# Sequence of Calcium/calmodulin-dependent protein kinase type II subunit alpha (Homo sapiens) (Q9UQM7 whole entry): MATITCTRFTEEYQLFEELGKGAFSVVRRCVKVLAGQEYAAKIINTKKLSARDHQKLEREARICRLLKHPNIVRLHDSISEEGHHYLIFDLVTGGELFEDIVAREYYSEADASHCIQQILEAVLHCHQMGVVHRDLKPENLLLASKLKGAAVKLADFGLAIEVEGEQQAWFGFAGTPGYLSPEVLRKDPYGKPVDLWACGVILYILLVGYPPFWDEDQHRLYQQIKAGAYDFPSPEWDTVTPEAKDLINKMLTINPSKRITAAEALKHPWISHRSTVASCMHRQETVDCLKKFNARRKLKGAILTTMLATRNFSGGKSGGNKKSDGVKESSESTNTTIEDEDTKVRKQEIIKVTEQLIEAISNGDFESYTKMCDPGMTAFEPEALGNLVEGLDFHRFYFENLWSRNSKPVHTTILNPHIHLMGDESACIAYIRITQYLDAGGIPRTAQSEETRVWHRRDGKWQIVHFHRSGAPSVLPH
# Sequence of Serine/threonine-protein kinase Chk2 (Homo sapiens) (O96017 whole entry): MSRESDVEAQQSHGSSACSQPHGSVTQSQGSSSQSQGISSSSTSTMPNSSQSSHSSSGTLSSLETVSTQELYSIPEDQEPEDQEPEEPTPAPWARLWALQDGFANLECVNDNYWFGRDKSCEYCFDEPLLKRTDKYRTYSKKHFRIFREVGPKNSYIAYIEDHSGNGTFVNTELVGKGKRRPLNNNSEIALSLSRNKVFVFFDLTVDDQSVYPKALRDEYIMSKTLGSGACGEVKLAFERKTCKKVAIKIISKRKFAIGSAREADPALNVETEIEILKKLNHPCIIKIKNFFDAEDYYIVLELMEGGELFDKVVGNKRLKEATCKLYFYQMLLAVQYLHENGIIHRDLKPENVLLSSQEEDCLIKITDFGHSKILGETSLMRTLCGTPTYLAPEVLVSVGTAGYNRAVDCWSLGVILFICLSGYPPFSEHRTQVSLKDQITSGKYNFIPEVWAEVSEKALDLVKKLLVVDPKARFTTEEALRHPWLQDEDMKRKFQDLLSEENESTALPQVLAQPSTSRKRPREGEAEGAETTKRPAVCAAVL
# Sequence of Serine/threonine-protein kinase MARK1 (Homo sapiens) (Q9P0L2 whole entry, looked up): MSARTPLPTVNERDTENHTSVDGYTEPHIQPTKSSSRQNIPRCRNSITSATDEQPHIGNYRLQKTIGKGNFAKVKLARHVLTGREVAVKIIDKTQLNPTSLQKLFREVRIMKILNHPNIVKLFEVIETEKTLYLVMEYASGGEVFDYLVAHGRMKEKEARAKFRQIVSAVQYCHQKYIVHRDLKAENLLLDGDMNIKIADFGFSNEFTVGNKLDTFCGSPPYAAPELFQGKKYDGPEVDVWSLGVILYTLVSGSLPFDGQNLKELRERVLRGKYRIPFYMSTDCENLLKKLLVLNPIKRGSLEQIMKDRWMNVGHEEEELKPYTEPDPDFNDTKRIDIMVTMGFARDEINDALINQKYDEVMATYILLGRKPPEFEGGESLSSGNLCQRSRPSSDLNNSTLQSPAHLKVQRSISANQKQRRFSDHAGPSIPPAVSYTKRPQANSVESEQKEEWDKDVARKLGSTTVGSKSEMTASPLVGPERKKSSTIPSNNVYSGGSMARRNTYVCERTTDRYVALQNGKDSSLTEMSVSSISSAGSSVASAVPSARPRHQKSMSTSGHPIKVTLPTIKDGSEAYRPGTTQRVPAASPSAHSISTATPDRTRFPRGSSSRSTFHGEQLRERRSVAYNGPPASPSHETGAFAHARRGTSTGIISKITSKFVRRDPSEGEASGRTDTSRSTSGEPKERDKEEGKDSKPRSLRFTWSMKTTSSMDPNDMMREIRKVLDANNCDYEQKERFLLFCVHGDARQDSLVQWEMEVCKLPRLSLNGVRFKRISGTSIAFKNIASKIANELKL
# Sequence of MAP kinase-activated protein kinase 3 (Homo sapiens) (Q16644 whole entry, looked up): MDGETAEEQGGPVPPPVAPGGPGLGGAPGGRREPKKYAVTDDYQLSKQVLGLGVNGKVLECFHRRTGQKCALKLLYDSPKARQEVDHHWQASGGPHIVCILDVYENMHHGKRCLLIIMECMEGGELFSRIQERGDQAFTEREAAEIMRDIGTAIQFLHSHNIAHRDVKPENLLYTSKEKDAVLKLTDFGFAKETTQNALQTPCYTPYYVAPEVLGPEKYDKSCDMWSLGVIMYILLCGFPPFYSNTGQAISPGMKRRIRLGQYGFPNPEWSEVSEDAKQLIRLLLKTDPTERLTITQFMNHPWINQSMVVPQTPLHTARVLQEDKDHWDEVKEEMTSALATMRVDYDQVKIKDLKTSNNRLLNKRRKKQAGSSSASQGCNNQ
# Sequence of MAP kinase-activated protein kinase 2 (Homo sapiens) (P49137 whole entry, looked up): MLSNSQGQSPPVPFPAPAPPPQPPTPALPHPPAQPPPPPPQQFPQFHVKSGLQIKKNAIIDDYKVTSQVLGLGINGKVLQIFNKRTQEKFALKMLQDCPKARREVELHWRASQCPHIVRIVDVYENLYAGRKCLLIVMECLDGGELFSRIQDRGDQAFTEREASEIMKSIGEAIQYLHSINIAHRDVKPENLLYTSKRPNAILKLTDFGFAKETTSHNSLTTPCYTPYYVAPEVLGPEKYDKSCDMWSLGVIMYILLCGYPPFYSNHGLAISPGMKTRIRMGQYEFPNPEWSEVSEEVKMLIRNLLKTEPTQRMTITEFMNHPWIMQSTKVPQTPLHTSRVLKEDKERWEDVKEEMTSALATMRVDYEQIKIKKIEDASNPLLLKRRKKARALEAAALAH
# Sequence of Death-associated protein kinase 1 (Homo sapiens) (P53355 whole entry, looked up): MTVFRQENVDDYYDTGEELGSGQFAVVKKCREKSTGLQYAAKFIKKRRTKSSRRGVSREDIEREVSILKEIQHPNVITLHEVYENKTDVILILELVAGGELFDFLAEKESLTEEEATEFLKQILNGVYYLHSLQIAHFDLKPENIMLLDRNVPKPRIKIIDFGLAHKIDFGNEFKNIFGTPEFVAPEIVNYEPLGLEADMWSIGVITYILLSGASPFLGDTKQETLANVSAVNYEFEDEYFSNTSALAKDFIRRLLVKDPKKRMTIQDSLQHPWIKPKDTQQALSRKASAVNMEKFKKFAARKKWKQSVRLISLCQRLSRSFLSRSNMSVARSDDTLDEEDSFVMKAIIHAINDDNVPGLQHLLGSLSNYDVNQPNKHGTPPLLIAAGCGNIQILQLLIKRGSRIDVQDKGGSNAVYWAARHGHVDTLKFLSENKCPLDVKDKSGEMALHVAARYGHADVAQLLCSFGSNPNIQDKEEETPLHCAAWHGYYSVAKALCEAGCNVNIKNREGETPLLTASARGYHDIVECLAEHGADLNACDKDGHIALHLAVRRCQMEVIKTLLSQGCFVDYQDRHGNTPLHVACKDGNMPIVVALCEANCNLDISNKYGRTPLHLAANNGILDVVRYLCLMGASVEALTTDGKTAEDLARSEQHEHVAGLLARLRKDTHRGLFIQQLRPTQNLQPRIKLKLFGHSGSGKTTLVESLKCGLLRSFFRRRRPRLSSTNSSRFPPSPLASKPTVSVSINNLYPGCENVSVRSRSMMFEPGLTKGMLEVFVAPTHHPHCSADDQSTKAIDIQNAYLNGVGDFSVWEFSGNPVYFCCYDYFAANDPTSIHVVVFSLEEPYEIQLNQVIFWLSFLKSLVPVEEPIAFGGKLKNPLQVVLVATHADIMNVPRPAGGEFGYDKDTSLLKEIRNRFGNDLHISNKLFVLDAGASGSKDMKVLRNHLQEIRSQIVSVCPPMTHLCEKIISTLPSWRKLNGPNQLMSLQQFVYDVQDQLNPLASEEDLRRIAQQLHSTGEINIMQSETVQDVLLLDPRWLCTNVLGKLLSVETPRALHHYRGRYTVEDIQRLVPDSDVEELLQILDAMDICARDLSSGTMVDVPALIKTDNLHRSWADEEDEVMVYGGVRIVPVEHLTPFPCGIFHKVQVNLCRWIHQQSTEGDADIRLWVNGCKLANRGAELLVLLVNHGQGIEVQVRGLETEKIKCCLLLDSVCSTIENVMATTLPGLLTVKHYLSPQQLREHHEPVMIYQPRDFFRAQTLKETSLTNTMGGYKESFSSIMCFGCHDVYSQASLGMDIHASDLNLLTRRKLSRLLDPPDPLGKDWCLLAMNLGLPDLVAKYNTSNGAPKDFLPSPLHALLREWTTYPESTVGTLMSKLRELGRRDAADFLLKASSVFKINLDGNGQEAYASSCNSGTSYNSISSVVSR
# Sequence of Calcium/calmodulin-dependent protein kinase type II subunit delta (Homo sapiens) (Q13557 whole entry): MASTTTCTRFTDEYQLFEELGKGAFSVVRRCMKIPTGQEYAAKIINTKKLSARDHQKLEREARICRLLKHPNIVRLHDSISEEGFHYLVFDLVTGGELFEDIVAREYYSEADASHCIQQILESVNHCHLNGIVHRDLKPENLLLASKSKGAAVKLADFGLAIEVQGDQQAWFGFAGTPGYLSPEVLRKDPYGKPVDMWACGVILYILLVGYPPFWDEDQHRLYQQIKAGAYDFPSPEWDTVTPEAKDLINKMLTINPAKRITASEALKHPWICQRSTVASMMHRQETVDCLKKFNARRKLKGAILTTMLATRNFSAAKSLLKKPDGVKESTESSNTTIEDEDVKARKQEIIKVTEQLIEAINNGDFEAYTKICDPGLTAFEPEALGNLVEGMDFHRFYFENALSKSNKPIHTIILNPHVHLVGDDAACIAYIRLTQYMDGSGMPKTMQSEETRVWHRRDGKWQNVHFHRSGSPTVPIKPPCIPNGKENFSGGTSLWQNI
SMILES,inhibition [1],inhibition [2],inhibition [3],inhibition [4],inhibition [5],inhibition [6],inhibition [7],inhibition [8],inhibition [9],inhibition [10],inhibition [11],inhibition [12],inhibition [13],inhibition [14],inhibition [15],inhibition [16],inhibition [17],inhibition [18],inhibition [19],inhibition [20]
CCc1nn2ncccc2c1-c1ccnc(NC2CC2)n1,3.03%,2.51%,4.18%,3.71%,2.48%,2.02%,2.69%,1.64%,3.66%,3.5%,1.38%,-1.54%,2.15%,1.44%,2.07%,1.73%,2.3%,0.89%,2.47%,0.47%
COc1ccc2c(-c3ccnc(Nc4cccc(OC(F)(F)F)c4)n3)cnn2n1,3.59%,2.75%,5.82%,-0.96%,-0.82%,3.59%,5.26%,3.11%,5.21%,5.2%,5.37%,0.72%,0.97%,2.32%,2.88%,4.5%,5.2%,2.92%,6.68%,0.91%
CCNC(=O)O[C@H]1CN[C@H](C#Cc2cc3ncnc(Nc4ccc(OCc5cccc(F)c5)c(Cl)c4)c3s2)C1,3.02%,3.6%,4.34%,2.5%,2.5%,3.99%,2.84%,2.23%,2.55%,3.17%,3.45%,1.18%,2.85%,1.55%,1.53%,2.87%,2.32%,1.89%,2.65%,2.76%
Fc1ccc(-c2nn3ncccc3c2-c2ccnc(Nc3ccc4c(c3)OCCO4)n2)cc1,4.05%,3.8%,5.51%,0.98%,1.52%,1.26%,-1.02%,3.9%,5.77%,0.23%,2.12%,1.43%,-0.42%,1.56%,1.39%,34.4%,37.8%,1.97%,3.47%,4.24%
N#Cc1c(NC(=O)c2ccc(F)cc2)sc2c1CCCC2,-0.01%,0.08%,0.72%,-0.9%,2.49%,0.15%,0.56%,-0.21%,0.73%,0.39%,0.36%,0%,5.74%,0.34%,-0.56%,0.8%,0.7%,1.17%,0.93%,-0.62%
COc1ccc(CNC(=O)c2ccc(-c3cc(-c4nnc(C)o4)ccc3C)cc2)cc1,0.47%,0.75%,-0.53%,-1.83%,-4.17%,6.78%,8.82%,6.34%,7.55%,9.67%,10.2%,1.92%,2.89%,4.31%,5.53%,14.5%,29.3%,1.53%,2.91%,1.55%
COc1cc2ncn(-c3cc(OCc4ccccc4C(F)(F)F)c(C(=O)N(C)C)s3)c2cc1OC,-0.49%,-1.72%,1.17%,0.72%,3.28%,-1.48%,1.32%,-0.7%,-0.07%,-0.75%,-1.63%,-2.64%,3.14%,-0.07%,-0.4%,-1.65%,0.87%,0.44%,1.45%,0.15%
Fc1ccc(-c2cc(-c3c[nH]nc3-c3ccccn3)ccn2)cc1,2.33%,2.86%,4.06%,-2.35%,-4.94%,1.21%,-0.75%,4.88%,5.9%,0.73%,3.05%,1.09%,-1.86%,2.53%,2.72%,7.67%,18.4%,4.11%,3.39%,2.52%
CS(=O)(=O)CCNCc1ccc(-c2ccc3ncnc(Nc4ccc(OCc5ccccc5)c(C(F)(F)F)c4)c3c2)o1,-1.78%,1.83%,1.77%,-0.46%,-1.2%,8.46%,10.8%,7.47%,7.84%,12.8%,10.9%,7.37%,2.23%,4.99%,3.73%,8.97%,10.7%,2.72%,4.11%,3.87%
CN(C)CCOc1ccc(-c2nc(-c3ccncc3)c(-c3ccc4c(c3)CC/C4=N\O)[nH]2)cc1,2.29%,1.28%,1.23%,0.04%,-0.88%,2.48%,5.39%,1.94%,4.06%,3.99%,5.09%,0.7%,1.55%,1.68%,2.27%,2.57%,4.19%,2.54%,3.97%,2.63%
Cc1cccc2c1NC(=O)/C2=N\Nc1ccc(S(N)(=O)=O)cc1,3.33%,3.36%,3.56%,0.62%,1.1%,0.95%,5.04%,1.68%,2.64%,3.69%,4.75%,0.74%,2.14%,1.37%,1.1%,2.44%,2.04%,1.81%,3.2%,2.64%
CCCN1CCC(c2ccc(Nc3nc(Nc4cc(F)ccc4C(N)=O)c4cc[nH]c4n3)c(OC)c2)CC1,43.6%,20.9%,71%,7.54%,37.9%,0.91%,10.7%,58.3%,80.9%,3.52%,50%,1.99%,8.21%,1.84%,3.23%,5.33%,11.9%,9.11%,50.1%,12.2%
